Experimental findings from article PMC11006913 are described below.

Substitutions are numbered along the chain they refer to.

Holding throughout (assay): PBM; 200 nM protein, PBS
Details in all cases: dsDNA, one strand shown

In test [1] the target is NKX2-5 (Homo sapiens, UniProt P52952 125-210, R139K).
The target in test [2] is T1, NKX2-6 (Homo sapiens, UniProt A6NCS4 118-204, R150C).
T1 sequence: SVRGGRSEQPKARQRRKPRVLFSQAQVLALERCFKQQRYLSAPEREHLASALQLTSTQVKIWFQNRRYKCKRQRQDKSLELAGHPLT

Test [3] addresses HOXC10 (Homo sapiens, UniProt Q9NYD6 254-340).
Test [4] deals with HOXD13 (Homo sapiens, UniProt P35453 263-343, T313R).
Sequence of HOXD13 (Homo sapiens, UniProt P35453 263-343, T313R) (P35453 263-343 T313R): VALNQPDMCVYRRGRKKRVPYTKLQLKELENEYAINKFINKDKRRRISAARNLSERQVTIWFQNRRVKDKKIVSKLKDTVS
Test [5] addresses HOXD13 (Homo sapiens, UniProt P35453 263-343).
Test [6] concerns the target HOXC10 (Homo sapiens, UniProt Q9NYD6 254-340, K271E).
Test [7] concerns the target HOXD13 (Homo sapiens, UniProt P35453 263-343, T313A).
Test [8] concerns the target NKX2-5 (Homo sapiens, UniProt P52952 125-210).
In test [9] the target is HOXC9 (Homo sapiens, UniProt P31274 178-260, K195R).
Sequence of HOXC9 (Homo sapiens, UniProt P31274 178-260, K195R) (P31274 178-260 K195R): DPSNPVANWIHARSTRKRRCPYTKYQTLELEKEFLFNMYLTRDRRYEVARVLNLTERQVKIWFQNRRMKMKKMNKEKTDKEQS
Test [10] concerns the target T2, PAX4 (Homo sapiens, UniProt O43316 9-242, R200K).
T2 sequence: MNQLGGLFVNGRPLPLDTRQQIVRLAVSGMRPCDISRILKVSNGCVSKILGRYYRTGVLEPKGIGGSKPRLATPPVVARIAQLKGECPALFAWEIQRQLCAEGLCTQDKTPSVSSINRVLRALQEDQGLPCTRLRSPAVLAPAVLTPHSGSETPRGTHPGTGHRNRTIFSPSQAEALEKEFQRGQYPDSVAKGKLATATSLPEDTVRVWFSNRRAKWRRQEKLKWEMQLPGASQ

Test [11] has as its target T3, PAX4 (Homo sapiens, UniProt O43316 9-242).
T3 sequence: T2 sequence with K192R

Test [12] addresses HOXA2 (Homo sapiens, UniProt O43364 129-215, R185T).
The target in test [13] is HOXC9 (Homo sapiens, UniProt P31274 178-260).
Sequence of HOXC9 (Homo sapiens, UniProt P31274 178-260) (P31274 178-260): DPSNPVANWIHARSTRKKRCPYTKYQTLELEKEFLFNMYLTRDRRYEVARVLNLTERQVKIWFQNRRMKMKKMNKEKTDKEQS
The target in test [14] is MSX2 (Homo sapiens, UniProt P35548 130-214, R199I).
Sequence of MSX2 (Homo sapiens, UniProt P35548 130-214, R199I) (P35548 130-214 R199I): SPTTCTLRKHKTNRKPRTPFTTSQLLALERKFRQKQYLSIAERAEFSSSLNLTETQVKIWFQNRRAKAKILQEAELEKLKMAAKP
Test [15] concerns the target T4, PAX4 (Homo sapiens, UniProt O43316 9-242, R200Q).
T4 sequence: T2 sequence with K192Q

Test [16] deals with HOXC9 (Homo sapiens, UniProt P31274 178-260, R193K).
Sequence of HOXC9 (Homo sapiens, UniProt P31274 178-260, R193K) (P31274 178-260 R193K): as the sequence (P31274 178-260) above, with R16K counted along it
Test [17] addresses HOXA2 (Homo sapiens, UniProt O43364 129-215, R185K).
For test [18], the target named is T5, PAX4 (Homo sapiens, UniProt O43316 9-242, F177V).
T5 sequence: T2 sequence with F169V, K192R

Test [19] addresses MSX2 (Homo sapiens, UniProt P35548 130-214).
The target of test [20] is T6, PAX4 (Homo sapiens, UniProt O43316 9-242, F177Y).
T6 sequence: T2 sequence with F169Y, K192R

The target in test [21] is VAX1 (Homo sapiens, UniProt Q5SQQ9 86-172).
Sequence of VAX1 (Homo sapiens, UniProt Q5SQQ9 86-172) (Q5SQQ9 86-172): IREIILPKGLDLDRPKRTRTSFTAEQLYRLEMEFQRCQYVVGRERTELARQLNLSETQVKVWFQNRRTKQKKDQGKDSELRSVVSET
For test [22], the target named is HOXC9 (Homo sapiens, UniProt P31274 178-260, R222W).
Sequence of HOXC9 (Homo sapiens, UniProt P31274 178-260, R222W) (P31274 178-260 R222W): as the sequence (P31274 178-260) above, with R45W counted along it
Test [23] concerns the target MSX2 (Homo sapiens, UniProt P35548 130-214, F161Y).
The target of test [24] is VAX1 (Homo sapiens, UniProt Q5SQQ9 86-172, T142I).
Sequence of VAX1 (Homo sapiens, UniProt Q5SQQ9 86-172, T142I) (Q5SQQ9 86-172 T142I): as the sequence (Q5SQQ9 86-172) above, with T57I counted along it
Test [25] addresses T7, PAX4 (Homo sapiens, UniProt O43316 9-242, R227W).
T7 sequence: T2 sequence with K192R, R219W

Test [26] concerns the target HOXA2 (Homo sapiens, UniProt O43364 129-215, Y150S).
The target in test [27] is NKX3-2 (Homo sapiens, UniProt P78367 192-278, P234S).
Sequence of NKX3-2 (Homo sapiens, UniProt P78367 192-278, P234S) (P78367 192-278 P234S): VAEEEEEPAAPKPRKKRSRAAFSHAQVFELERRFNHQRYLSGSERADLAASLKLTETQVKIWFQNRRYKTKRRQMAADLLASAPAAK
The target of test [28] is HOXA2 (Homo sapiens, UniProt O43364 129-215).
Sequence of HOXA2 (Homo sapiens, UniProt O43364 129-215) (O43364 129-215): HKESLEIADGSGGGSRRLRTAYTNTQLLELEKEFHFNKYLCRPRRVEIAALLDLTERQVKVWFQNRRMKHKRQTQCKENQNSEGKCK
Test [29] has as its target VAX1 (Homo sapiens, UniProt Q5SQQ9 86-172, K157R).
Test [30] deals with NKX3-2 (Homo sapiens, UniProt P78367 192-278).
Sequence of NKX3-2 (Homo sapiens, UniProt P78367 192-278) (P78367 192-278): as the sequence (P78367 192-278 P234S) above, with S43P counted along it
In test [31] the target is ALX1 (Homo sapiens, UniProt Q15699 118-204, L144V).
Sequence of ALX1 (Homo sapiens, UniProt Q15699 118-204, L144V) (Q15699 118-204 L144V): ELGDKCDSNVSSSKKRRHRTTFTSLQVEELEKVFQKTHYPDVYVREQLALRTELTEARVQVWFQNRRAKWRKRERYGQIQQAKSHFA
Test [32] addresses T8, NKX2-6 (Homo sapiens, UniProt A6NCS4 118-204).
T8 sequence: T1 sequence with C33R

The target of the next test is T9, NKX2-4 (Homo sapiens, UniProt Q9H2Z4 175-261, R246Q).
T9 sequence: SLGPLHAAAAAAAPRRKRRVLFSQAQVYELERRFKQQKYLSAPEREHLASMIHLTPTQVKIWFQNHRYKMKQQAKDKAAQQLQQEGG

In test [33] the target is T10, NKX2-6 (Homo sapiens, UniProt A6NCS4 118-204, F151L).
T10 sequence: T1 sequence with C33R, F34L

Test [34] has as its target ALX1 (Homo sapiens, UniProt Q15699 118-204).
Test [35] has as its target PRRX1 (Homo sapiens, UniProt P54821 80-166, F113S).
Test [36] has as its target PRRX1 (Homo sapiens, UniProt P54821 80-166).
Test [37] addresses ALX4 (Homo sapiens, UniProt Q9H161 200-286).
Test [38] has as its target ALX4 (Homo sapiens, UniProt Q9H161 200-286, Q225E).

Sequence of NKX2-5 (Homo sapiens, UniProt P52952 125-210, R139K) (P52952 125-210 R139K): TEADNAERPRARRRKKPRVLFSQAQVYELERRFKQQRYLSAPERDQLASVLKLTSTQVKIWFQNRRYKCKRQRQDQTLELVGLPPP
Sequence of NKX2-5 (Homo sapiens, UniProt P52952 125-210) (P52952 125-210): as the sequence (P52952 125-210 R139K) above, with K15R counted along it
Sequence of HOXA2 (Homo sapiens, UniProt O43364 129-215, R185K) (O43364 129-215 R185K): as the sequence (O43364 129-215) above, with R57K counted along it
Sequence of HOXA2 (Homo sapiens, UniProt O43364 129-215, R185T) (O43364 129-215 R185T): as the sequence (O43364 129-215) above, with R57T counted along it
Sequence of HOXA2 (Homo sapiens, UniProt O43364 129-215, Y150S) (O43364 129-215 Y150S): as the sequence (O43364 129-215) above, with Y22S counted along it
Sequence of HOXD13 (Homo sapiens, UniProt P35453 263-343) (P35453 263-343): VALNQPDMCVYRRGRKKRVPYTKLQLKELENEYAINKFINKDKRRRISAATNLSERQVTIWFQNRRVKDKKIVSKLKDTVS
Sequence of HOXD13 (Homo sapiens, UniProt P35453 263-343, T313A) (P35453 263-343 T313A): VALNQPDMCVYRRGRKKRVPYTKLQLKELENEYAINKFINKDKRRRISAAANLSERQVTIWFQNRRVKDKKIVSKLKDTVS
Sequence of MSX2 (Homo sapiens, UniProt P35548 130-214, F161Y) (P35548 130-214 F161Y): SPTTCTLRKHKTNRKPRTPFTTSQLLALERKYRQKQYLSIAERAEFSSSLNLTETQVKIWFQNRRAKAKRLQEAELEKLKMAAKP
Sequence of VAX1 (Homo sapiens, UniProt Q5SQQ9 86-172, K157R) (Q5SQQ9 86-172 K157R): as the sequence (Q5SQQ9 86-172) above, with K72R counted along it
Sequence of ALX4 (Homo sapiens, UniProt Q9H161 200-286, Q225E) (Q9H161 200-286 Q225E): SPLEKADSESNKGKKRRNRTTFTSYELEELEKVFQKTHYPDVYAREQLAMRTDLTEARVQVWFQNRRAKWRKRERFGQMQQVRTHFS
Sequence of HOXC10 (Homo sapiens, UniProt Q9NYD6 254-340) (Q9NYD6 254-340): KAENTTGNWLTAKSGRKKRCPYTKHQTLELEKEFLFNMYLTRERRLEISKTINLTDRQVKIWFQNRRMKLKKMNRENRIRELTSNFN
Sequence of HOXC10 (Homo sapiens, UniProt Q9NYD6 254-340, K271E) (Q9NYD6 254-340 K271E): as the sequence (Q9NYD6 254-340) above, with K18E counted along it
Sequence of PRRX1 (Homo sapiens, UniProt P54821 80-166) (P54821 80-166): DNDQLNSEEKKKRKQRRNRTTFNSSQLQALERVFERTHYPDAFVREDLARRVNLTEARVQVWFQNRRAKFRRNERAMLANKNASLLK
Sequence of ALX4 (Homo sapiens, UniProt Q9H161 200-286) (Q9H161 200-286): as the sequence (Q9H161 200-286 Q225E) above, with E26Q counted along it
Sequence of PRRX1 (Homo sapiens, UniProt P54821 80-166, F113S) (P54821 80-166 F113S): as the sequence (P54821 80-166) above, with F34S counted along it
Sequence of MSX2 (Homo sapiens, UniProt P35548 130-214) (P35548 130-214): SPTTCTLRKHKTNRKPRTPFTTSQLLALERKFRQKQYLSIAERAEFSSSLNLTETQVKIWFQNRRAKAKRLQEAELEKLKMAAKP
Sequence of ALX1 (Homo sapiens, UniProt Q15699 118-204) (Q15699 118-204): as the sequence (Q15699 118-204 L144V) above, with V27L counted along it

CACAAGTG: the binding signal is 12.4 upbm affinity estimate (log intensity, higher = more binding, comparable within an allelic series) with NKX2-5 [1] and 11.6 upbm affinity estimate (log intensity, higher = more binding, comparable within an allelic series) with NKX2-6 [2].
For CCCCCCGG, the binding signal was 8.2 upbm affinity estimate (log intensity, higher = more binding, comparable within an allelic series) in the test with NKX2-5 [1]; 9.81 upbm affinity estimate (log intensity, higher = more binding, comparable within an allelic series) in the test with HOXC10 [3]; 8.56 upbm affinity estimate (log intensity, higher = more binding, comparable within an allelic series) with NKX2-6 [2]; 8.85 upbm affinity estimate (log intensity, higher = more binding, comparable within an allelic series) with HOXD13 [4]; 8.78 upbm affinity estimate (log intensity, higher = more binding, comparable within an allelic series) with HOXD13 [5]; 9.82 upbm affinity estimate (log intensity, higher = more binding, comparable within an allelic series) with HOXC10 [6]. The binding signal is 8.98 upbm affinity estimate (log intensity, higher = more binding, comparable within an allelic series) with HOXD13 [7] and 8.1 upbm affinity estimate (log intensity, higher = more binding, comparable within an allelic series) with NKX2-5 [8].
Take AGCCCGGG: the binding signal is 8.84 upbm affinity estimate (log intensity, higher = more binding, comparable within an allelic series) in the test with NKX2-5 [1]; 9.48 upbm affinity estimate (log intensity, higher = more binding, comparable within an allelic series) with HOXC9 [9]; 9.12 upbm affinity estimate (log intensity, higher = more binding, comparable within an allelic series) with PAX4 [10]; 8.95 upbm affinity estimate (log intensity, higher = more binding, comparable within an allelic series) with PAX4 [11]; 7.03 upbm affinity estimate (log intensity, higher = more binding, comparable within an allelic series) with HOXA2 [12]; 9.82 upbm affinity estimate (log intensity, higher = more binding, comparable within an allelic series) with HOXC9 [13]. Besides, the binding signal with MSX2 [14] was 9.38 upbm affinity estimate (log intensity, higher = more binding, comparable within an allelic series); in the test with PAX4 [15], 9.17 upbm affinity estimate (log intensity, higher = more binding, comparable within an allelic series); with HOXC9 [16], 9.63 upbm affinity estimate (log intensity, higher = more binding, comparable within an allelic series); in the test with HOXA2 [17] it was 10.2 upbm affinity estimate (log intensity, higher = more binding, comparable within an allelic series); with PAX4 [18], 9.12 upbm affinity estimate (log intensity, higher = more binding, comparable within an allelic series); in the test with MSX2 [19], 9.25 upbm affinity estimate (log intensity, higher = more binding, comparable within an allelic series). Further, the binding signal is 9.07 upbm affinity estimate (log intensity, higher = more binding, comparable within an allelic series) in the test with PAX4 [20]; 6.75 upbm affinity estimate (log intensity, higher = more binding, comparable within an allelic series) in the test with VAX1 [21]; 9.71 upbm affinity estimate (log intensity, higher = more binding, comparable within an allelic series) in the test with HOXC9 [22]; 9.37 upbm affinity estimate (log intensity, higher = more binding, comparable within an allelic series) in the test with MSX2 [23]; 6.9 upbm affinity estimate (log intensity, higher = more binding, comparable within an allelic series) with VAX1 [24]; 9.13 upbm affinity estimate (log intensity, higher = more binding, comparable within an allelic series) with PAX4 [25]. The binding signal with HOXA2 [26] was 10.4 upbm affinity estimate (log intensity, higher = more binding, comparable within an allelic series); in the test with NKX3-2 [27], 10.4 upbm affinity estimate (log intensity, higher = more binding, comparable within an allelic series); in the test with HOXA2 [28] it was 7.06 upbm affinity estimate (log intensity, higher = more binding, comparable within an allelic series); with VAX1 [29], 6.72 upbm affinity estimate (log intensity, higher = more binding, comparable within an allelic series); with NKX2-5 [8], 8.8 upbm affinity estimate (log intensity, higher = more binding, comparable within an allelic series); with NKX3-2 [30], 10.3 upbm affinity estimate (log intensity, higher = more binding, comparable within an allelic series).
For the sequence CGCACTTA, the binding signal was 12.6 upbm affinity estimate (log intensity, higher = more binding, comparable within an allelic series) with NKX2-5 [1]; 11.8 upbm affinity estimate (log intensity, higher = more binding, comparable within an allelic series) in the test with NKX2-6 [2]; 8.31 upbm affinity estimate (log intensity, higher = more binding, comparable within an allelic series) with ALX1 [31]; 13.5 upbm affinity estimate (log intensity, higher = more binding, comparable within an allelic series) with NKX2-6 [32]; 12.9 upbm affinity estimate (log intensity, higher = more binding, comparable within an allelic series) in the test with NKX2-4; 10.9 upbm affinity estimate (log intensity, higher = more binding, comparable within an allelic series) with NKX2-6 [33]. Further, the binding signal with NKX3-2 [27] was 12.6 upbm affinity estimate (log intensity, higher = more binding, comparable within an allelic series); in the test with ALX1 [34], 8.83 upbm affinity estimate (log intensity, higher = more binding, comparable within an allelic series); in the test with NKX2-5 [8], 12.5 upbm affinity estimate (log intensity, higher = more binding, comparable within an allelic series); with NKX3-2 [30] it was 12.7 upbm affinity estimate (log intensity, higher = more binding, comparable within an allelic series).
Take CAGCCCGG: the binding signal in the test with NKX2-5 [1] is 8.37 upbm affinity estimate (log intensity, higher = more binding, comparable within an allelic series); with HOXA2 [12], 7.16 upbm affinity estimate (log intensity, higher = more binding, comparable within an allelic series); with HOXD13 [4] it was 9.5 upbm affinity estimate (log intensity, higher = more binding, comparable within an allelic series); in the test with HOXA2 [17], 10.1 upbm affinity estimate (log intensity, higher = more binding, comparable within an allelic series); with HOXD13 [5], 9.67 upbm affinity estimate (log intensity, higher = more binding, comparable within an allelic series); with HOXD13 [7] it was 9.74 upbm affinity estimate (log intensity, higher = more binding, comparable within an allelic series). Also, the binding signal with HOXA2 [26] was 10.3 upbm affinity estimate (log intensity, higher = more binding, comparable within an allelic series); in the test with HOXA2 [28] it was 7.06 upbm affinity estimate (log intensity, higher = more binding, comparable within an allelic series); with NKX2-5 [8], 8.35 upbm affinity estimate (log intensity, higher = more binding, comparable within an allelic series).
In the case of CGCCTACC, the binding signal with NKX2-5 [1] was 8.86 upbm affinity estimate (log intensity, higher = more binding, comparable within an allelic series); in the test with PRRX1 [35], 9.18 upbm affinity estimate (log intensity, higher = more binding, comparable within an allelic series); with PRRX1 [36], 8.83 upbm affinity estimate (log intensity, higher = more binding, comparable within an allelic series); with NKX2-5 [8] it was 8.84 upbm affinity estimate (log intensity, higher = more binding, comparable within an allelic series).
With AGTCCCGG, the binding signal with NKX2-5 [1] is 8.88 upbm affinity estimate (log intensity, higher = more binding, comparable within an allelic series); with PAX4 [10] it was 9.42 upbm affinity estimate (log intensity, higher = more binding, comparable within an allelic series); with PAX4 [11], 9.48 upbm affinity estimate (log intensity, higher = more binding, comparable within an allelic series); in the test with NKX2-6 [32], 9.31 upbm affinity estimate (log intensity, higher = more binding, comparable within an allelic series); in the test with PAX4 [15], 9.44 upbm affinity estimate (log intensity, higher = more binding, comparable within an allelic series); in the test with PAX4 [18], 9.3 upbm affinity estimate (log intensity, higher = more binding, comparable within an allelic series). The binding signal with PAX4 [20] was 9.36 upbm affinity estimate (log intensity, higher = more binding, comparable within an allelic series); with NKX2-6 [33], 9.26 upbm affinity estimate (log intensity, higher = more binding, comparable within an allelic series); with PAX4 [25], 9.43 upbm affinity estimate (log intensity, higher = more binding, comparable within an allelic series); with NKX2-5 [8] it was 8.88 upbm affinity estimate (log intensity, higher = more binding, comparable within an allelic series).
With AGCCGGGG, the binding signal was 9.08 upbm affinity estimate (log intensity, higher = more binding, comparable within an allelic series) with NKX2-5 [1]; 8.22 upbm affinity estimate (log intensity, higher = more binding, comparable within an allelic series) in the test with ALX4 [37]; 8.28 upbm affinity estimate (log intensity, higher = more binding, comparable within an allelic series) with ALX4 [38]; 9.03 upbm affinity estimate (log intensity, higher = more binding, comparable within an allelic series) in the test with NKX2-5 [8].
